Screening results: PubChem, National Center for Advancing Translational Sciences (NCATS)
BAZ2B inh: qHTS Assay for Inhibitors of BAZ2B. hit rate 4.4% among 360,000. Potency, µM (doses to about 114 µM), without a hit: at the highest dose activity change, negative = inhibition, usual class: inhibitors. AID 504333, 2011. AlphaScreen BAZ2B-H3K14Ac peptide displacement; also: % is scaled to controls: 0 for no effect and ±100 for the full control effect; nearly all actives have a fitted effect of over 60% in size
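Compounds, titrated to a top concentration of 110 uM, were incubated 30 min at room temperature with preformed BAZ2B/acetyl-K14 H3 peptide complex (50 nM each). Proximity signal was measured by AlphaScreen after 20 min with beads.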
HP1b chromo inh: HTS for Inhibitors of HP1-beta Chromodomain Interactions with Methylated Histone Tails. Chromobox protein homolog 1 (Homo sapiens), P83916. AlphaScreen HP1-beta / biotin-H3K9me3 peptide binding. Potency, µM (doses to about 114 µM), inactives show at the top dose activity change, negative = inhibition, actives largely listed as inhibitors. hit rate 0.56% among 390,000. AID 540317, 2011; also: nearly all actives have a fitted effect of over 70% in size
Target sequence (P83916 whole entry, looked up): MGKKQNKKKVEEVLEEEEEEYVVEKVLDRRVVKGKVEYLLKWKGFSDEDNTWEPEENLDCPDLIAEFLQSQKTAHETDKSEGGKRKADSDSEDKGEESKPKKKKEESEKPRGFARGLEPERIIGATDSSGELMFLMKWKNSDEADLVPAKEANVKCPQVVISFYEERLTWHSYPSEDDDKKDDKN
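AlphaScreen: HP1-beta (50 nM) preformed 30 min with biotin-H3(1-18)K9me3 peptide (50 nM) in PBS pH 7.4, 0.01% Tween-20. Compound added for 30 min at RT, then streptavidin donor/nickel chelate acceptor beads (10 ug/mL) for 30 min.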
JMJD2A Tudor inh: qHTS Assay for Inhibitors of JMJD2A-Tudor Domain | Lysine-specific demethylase 4A (Homo sapiens), O75164 | AlphaScreen JMJD2A-Tudor / H3K4me3 peptide binding | Potency, µM (titrated, usually from 114 µM), for inactives: at the top dose activity change, negative = inhibition, hits mostly inhibitors | hit rate 4.4% among 390,000; also: % is scaled to controls: 0 for no effect and ±100 for the full control effect; nearly all actives have a fitted effect of over 50% in size
Sfp inh: qHTS Assay for Inhibitors of Bacillus subtilis Sfp phosphopantetheinyl transferase (PPTase); Biochemical Sfp PPTase activity, qHTS; Potency, µM, inactives show largest response in the series, negative = inhibition, hits mostly inhibitors; hit rate 3.5% among 310,000;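 also: the enzyme is Sfp with the accession as filed and its product quenches rhodamine fluorescence; 0% = enzyme reaction without inhibitor and -100% = no enzyme wells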
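Fluorescence-quenching assay with 15 nM Sfp, 5 uM rhodamine-CoA and 12.5 uM BHQ-2-labelled ybbR peptide in pH 7.6 Hepes/MgCl2 buffer. Enzyme was pre-incubated with compound for 15 min at room temperature. Rate was taken from the 30-min fluorescence change (525/598 nm).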
G9a inh: qHTS Assay for Inhibitors of Histone Lysine Methyltransferase G9a; G9a H3K9 monomethylation, AlphaScreen, 2 h; Potency, µM (top dose mostly 102 µM), inactives show at the highest dose activity, negative = inhibition, usual class: inhibitors; hit rate 8.8% among 350,000; AID 504332, 2011; also: % is scaled to controls: 0 for no effect and ±100 for the full control effect; nearly all actives have a fitted effect of over 75% in size
Target sequence (Q96KQ7 913-1193 limits assumed): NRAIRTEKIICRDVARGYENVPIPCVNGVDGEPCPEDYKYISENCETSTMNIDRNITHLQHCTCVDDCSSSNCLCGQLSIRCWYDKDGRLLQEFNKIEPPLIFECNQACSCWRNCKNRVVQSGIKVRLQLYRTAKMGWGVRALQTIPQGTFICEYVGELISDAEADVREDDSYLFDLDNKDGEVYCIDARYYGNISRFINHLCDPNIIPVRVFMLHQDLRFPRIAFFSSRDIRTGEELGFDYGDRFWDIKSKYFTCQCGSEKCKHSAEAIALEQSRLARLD
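G9a (20 nM) was preincubated 15 min with compound, then reacted 2 h at room temperature with 500 nM biotin-H3K9 peptide and 20 µM SAM. Monomethyl-H3K9 detected by AlphaScreen using anti-H3K9me1 antibody.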
PLK1 PBD block: qHTS for Inhibitors of PLK1-PDB (polo-like kinase 1 - polo-box domain): Primary Screen; Serine/threonine-protein kinase PLK1 (Homo sapiens), P53350; Plk1 PBD binding of FITC phosphopeptide, fluorescence polarization; Potency, µM, inactives show max response, negative = inhibition, usual class: inhibitors; hit rate 2.8% among 360,000; AID 720504, 2013; also: series mostly up to about 57 µM; % is scaled to controls: 0 for no effect and ±100 for the full control effect; nearly all actives have a fitted effect of over 65% in size
* marks the source's active call; other numbers are inactive results; [ ] = dose if it differs, or a comment. Shown are actives, neighbours in structure and some others; about 12% of the full set was active somewhere. Calls follow the shape of the dose curve; as a rule, active = well fitted curve in the direction sought with a large enough effect; inconclusive = small, poorly fitted or top-dose-only effect, or another doubt; inactive = no such curve, though single readings can be large; an effect the other way counts as inactive or inconclusive. Potency is read from the fitted curve at half-maximal effect.

`CCCCCn1c(=O)[nH]c2cc(C(=O)Nc3ccc(F)c(F)c3)ccc2c1=O` gave BAZ2B inh 2.8%, HP1b chromo inh 34.5%, JMJD2A Tudor inh -0.7% and G9a inh 5.4%[59 µM].
Screening O=c1c2cc([N+](=O)[O-])cc([N+](=O)[O-])c2[nH]n1-c1ccccc1 returned BAZ2B inh 39.8µM*, HP1b chromo inh 35.5µM*, JMJD2A Tudor inh 35.5µM*, Sfp inh -18.5%, G9a inh 28.2µM* and PLK1 PBD block -9.3%.
`Cc1ccc(N/N=C/c2ccc3c(c2)OCCO3)cc1Cl` gave BAZ2B inh 10.7%, HP1b chromo inh inconclusive, JMJD2A Tudor inh inconclusive, Sfp inh -9.9%, G9a inh 8.91µM* and PLK1 PBD block -5.3%.
Screening COC(=O)C(C(C)C)N1CC(=O)c2ccccc2S1(=O)=O (stereo not given) returned HP1b chromo inh 61.1%, JMJD2A Tudor inh -11.0% and Sfp inh 2.6%.
For O=C(Nc1ccc(N2CCOCC2)cc1)C1(S(=O)(=O)c2ccccc2)CC1 the results were BAZ2B inh -22.9%, HP1b chromo inh 9.8%, JMJD2A Tudor inh -19.4%, Sfp inh -4.4%, G9a inh inconclusive and PLK1 PBD block -8.3%.
Cc1c(C(=O)NCc2ccccc2C(F)(F)F)sc(=O)n1Cc1ccccc1C#N was read as PLK1 PBD block -1.6%.
For O=C(O)c1ccc(-c2ccccc2Cl)o1 the results were BAZ2B inh -31.9%, HP1b chromo inh 27.0%, JMJD2A Tudor inh -23.9%, Sfp inh -6.8%, G9a inh inconclusive and PLK1 PBD block -9.7%.
`C=C(C)C(=O)Nc1cccc(C2=NOC3(C2)C[C@@H](C(N)=O)N(C(=O)/C=C/C=C/C)C3)c1` (stereo not given in full) gave BAZ2B inh 2µM*, HP1b chromo inh inconclusive, JMJD2A Tudor inh 3.16µM*, Sfp inh 31.6µM*, G9a inh inconclusive and PLK1 PBD block inconclusive.
COc1ccc(-c2nc3cnc(N4CCOCC4)nc3n(-c3ccccc3)c2=O)cc1 was read as Sfp inh 26.6% and G9a inh 5.1%[0.501 µM].
`CNc1oc(/C=C/c2cc(OC)c(OC)c(OC)c2)nc1C#N` gave BAZ2B inh -0.5%, HP1b chromo inh 61.5%, JMJD2A Tudor inh 28.3% and G9a inh 9.1%[59 µM].
`COc1ccc(C2/C(=C(/O)c3ccccc3)C(=O)C(=O)N2CCO)cc1` (stereo not given) gave BAZ2B inh 7.5%, HP1b chromo inh 11.2%, JMJD2A Tudor inh -24.0%, Sfp inh 13.3%, G9a inh 44.7µM* and PLK1 PBD block -6.2%.
Screening O=C(CC(c1ccco1)C1CCCCC1=O)c1ccco1 (stereo not given) returned BAZ2B inh inconclusive, HP1b chromo inh 26.1%, JMJD2A Tudor inh -25.7%, Sfp inh -4.7%, G9a inh 56.2µM* and PLK1 PBD block -7.1%.
`Cc1ccccc1SCC(=O)OCC(=O)NCCNC(=O)COC(=O)CSc1ccccc1C` gave BAZ2B inh -13.3%, HP1b chromo inh 37.2%, JMJD2A Tudor inh -8.5%, G9a inh 50.1µM* and PLK1 PBD block 2.9%.
Nc1ncnc2c1c(-c1ccc(Oc3ccccc3)cc1)cn2C1CCCC1 was read as BAZ2B inh 39.8µM*, HP1b chromo inh inconclusive, JMJD2A Tudor inh 44.7µM*, Sfp inh inconclusive, G9a inh 14.1µM* and PLK1 PBD block -2.9%.
O=C1/C(=C\c2ccc(O)cc2)SC(=S)N1/N=C/c1ccc(O)cc1 was read as BAZ2B inh inconclusive, HP1b chromo inh -8.4%, JMJD2A Tudor inh -31.7%, Sfp inh -0.2% and PLK1 PBD block 53.3%.
For CCNC(=O)COn1c(SCC(=O)NCC)nc2ccccc2c1=O the results were BAZ2B inh -0.3%, HP1b chromo inh 34.8%, JMJD2A Tudor inh 5.4%, Sfp inh -5.5%, G9a inh inconclusive and PLK1 PBD block -4.8%.
`Cc1cc(Br)ccc1NC(=O)CN1C(=O)C2CC=CCC2C1=O` (stereo not given) gave BAZ2B inh -9.2%, HP1b chromo inh 6.9%, JMJD2A Tudor inh inconclusive, G9a inh 0.794µM* and PLK1 PBD block -23.8%.
For CC(C)CO/N=C1/C[C@@H](O)[C@@H](O)[C@@H]2[C@@H]3C(=O)N(Cc4ccc5c(c4)OCO5)C(=O)[C@H]3CC[C@H]12 the results were Sfp inh 12.8%.
Screening COc1cccc2c1Oc1ncccc1N(C(=O)CCC(=O)NCc1ccc(F)cc1)C2 returned BAZ2B inh -15.0%, HP1b chromo inh 24.7%, JMJD2A Tudor inh 4.3%, Sfp inh 11.9%, G9a inh 34.0% and PLK1 PBD block -3.6%.
CC(=O)N1c2ccccc2Oc2cc3ccccc3cc21 was read as BAZ2B inh 3.9%, HP1b chromo inh 43.8%, JMJD2A Tudor inh 14.0%, Sfp inh -19.0%, G9a inh -1.6%[59 µM] and PLK1 PBD block -14.7%.
Screening COc1ccc(-c2nc(S(=O)(=O)c3ccc(Cl)cc3)c(N3CCCCCC3)o2)cc1 returned BAZ2B inh -33.5%, HP1b chromo inh -20.4%, JMJD2A Tudor inh 56.2µM* and G9a inh 20µM*.
Screening O=[N+]([O-])c1ccccc1OCCOCCOc1cccc2cccnc12 returned BAZ2B inh 31.6µM*, HP1b chromo inh inconclusive, JMJD2A Tudor inh 20µM*, Sfp inh inconclusive, G9a inh 2µM* and PLK1 PBD block -11.6%.
`Cc1ccc(C(=O)NC(=S)NNC(=O)c2ccccc2[N+](=O)[O-])cc1` gave BAZ2B inh 2.5%, HP1b chromo inh -25.6%, JMJD2A Tudor inh 56.2µM*, Sfp inh 44.7µM*, G9a inh 8.91µM* and PLK1 PBD block inconclusive.
Screening CC(C)(C)c1ccc(/C=C/C(=O)c2ccc(NC3=NCCCS3)cc2)cc1 returned BAZ2B inh inconclusive, HP1b chromo inh -16.3%, JMJD2A Tudor inh inconclusive, Sfp inh inconclusive, G9a inh 39.8µM* and PLK1 PBD block -15.6%.
